IL1B secr inh: inhibitors of inflammasome signaling (IL-1 beta secretion); 360,000 tested, 4.7% active; THP-1 LPS/ATP IL-1B secretion, AlphaLISA, 16 h; hits give low values; activity change, % at 57.5 µM; AID 743279; in the data active = activity change below about -50%; inconclusive = mostly about -30% to -49%
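THP-1 cells pretreated 1 hr with compounds (up to 57.5 uM final), then stimulated with LPS (250 ng/mL final) plus ATP (1.25 mM final); secreted IL-1B measured by AlphaLISA after 16 hr, decreased signal indicating inhibition.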
HT1080 IDH1KD tx: toxicity to HT-1080 IDH1 knockdown cells (counter line); Potency, µM (highest dose often 46.1 µM), inactives show at the top dose activity, negative = toxicity, actives largely listed as cytotoxic; HT-1080 IDH1 knockdown viability, ATP luminescence, 48 h; 360,000 tested, 2% active;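 also: potency is read from the fitted curve at half-maximal effect; 0% = DMSO wells and -100% = cell-free medium wells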
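In this qHTS, HT-1080 cells depleted of IDH1 are exposed for 48 h at 37 °C to compound titrations. Toxicity is scored from CellTiter-Glo luminescence, with DMSO as full viability and medium alone as none.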
HT1080NT lethal: kills 2HG-producing HT-1080-NT fibrosarcoma cells | 360,000 tested, 1.6% active | Potency, µM (top dose mostly 46.1 µM), for inactives: top-dose activity, negative = less viability, most hits filed as cytotoxic | HT-1080-NT fibrosarcoma viability, CellTiter-Glo ATP luminescence, 48 h;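 also: NT is the 2HG producing partner of a matched IDH1 knockdown line; potency is read from the fitted curve at half-maximal effect; 0% = DMSO-treated cells and -100% = media-only wells without cells; nearly all actives have a fitted effect of over 55% in size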
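Read-out is CellTiter-Glo luminescence after 10 minutes at room temperature, following 48 hours' compound treatment of HT-1080-NT cells (750 cells/well, RPMI, 5% FBS, 37 degrees C).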
DT40 TDP1 CPT: growth inhibition of DT40 Tdp1-/-;hTDP1 cells with camptothecin (screen for TDP1 inhibitors); chicken DT40 Tdp1-/-;hTDP1 cells + 20 nM CPT, ATP luminescence, 48 h; Potency, µM (highest dose often 46.2 µM), without a hit: at the highest dose activity change, negative = growth inhibition, most hits filed as inhibitors; 420,000 tested, 12% active; also: potency is read from the fitted curve at half-maximal effect; nearly all actives have a fitted effect of over 55% in size
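Chicken DT40 Tdp1-/- cells stably complemented with human TDP1 were seeded at 400 cells/well in medium containing 20 nM camptothecin, exposed to pin-transferred compounds, and grown at 37 °C for at least 48 hr. Viability was read as ATP luminescence.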
TDP1 cell noCPT: qHTS for Inhibitors of human tyrosyl-DNA phosphodiesterase 1 (TDP1): qHTS in cells in absence of CPT | Potency, µM (titrated, usually from 46.2 µM), for the others: at the highest dose activity change, negative = growth inhibition, most hits filed as inhibitors | DT40 Tdp1-/- hTDP1 cells, no CPT, ATP luminescence, 48 h | 420,000 tested, 15% active | AID 686978, 2013; also: potency is read from the fitted curve at half-maximal effect; nearly all actives have a fitted effect of over 55% in size
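Growth kinetics read by CellTiter-Glo luminescence after ≥48 hr at 37 °C. Cells: DT40 Tdp1-/- stably carrying human TDP1, 400 per well, compound exposure in the absence of CPT (DMSO vehicle).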
* hit, by the source's call; i = inactive; ? = inconclusive; . = no result given; [ ] = dose if it differs, or a comment. Rows were chosen to be rich in hits. Some 19% of all compounds tested hit in one or more screens of this group. Unless noted, calls follow the shape of the dose curve; as a rule, active = well fitted curve in the direction sought with a large enough effect; inconclusive = small, poorly fitted or top-dose-only effect, or another doubt; inactive = no such curve, though single readings can be large; an effect the other way counts as inactive or inconclusive. Unless noted, % is scaled to controls: 0 for no effect and ±100 for the full control effect.

SMILES	IL1B secr inh	HT1080 IDH1KD tx	HT1080NT lethal	DT40 TDP1 CPT	TDP1 cell noCPT
CC(C)Cn1c(-c2ccc(Cl)cc2)cnc1SCC(=O)N1CCOCC1	-7	-5%	-10%	?	?
CCN(C(=O)CSc1nnc(Cn2nnc3ccccc32)o1)c1nc(-c2ccccc2)cs1	-5	-7%	0%	23µM*	?
COC(=O)c1ccc(Cl)c(NC(=O)CN(c2ccc3c(c2)OCO3)S(C)(=O)=O)c1	16	-1%	-5%	7%	1%
Cc1ccc(Sc2cc(C)nc(-c3ccccn3)n2)cc1	34	?	-8%	6.5µM*	10µM*
CCOc1ccc2oc(C(=O)Nc3ccc4c(c3)OCO4)c(C)c2c1	-50*	-14%	-5%	-4%	?
Cc1ccc(CNC(=O)c2cc(-c3ccccc3C)nn2CC2CC(c3cccnc3)=NO2)cc1 (stereo unspecified)	-5	4%	4%	?	21µM*
Cc1[nH]n2c(=O)c3c(nc2c1-c1ccc(Cl)cc1)CCC3	5	-12%	-11%	12µM*	21µM*
O=C(c1cc2nc(-c3ccco3)cc(C(F)(F)F)n2n1)N1CCN(c2ccc(F)cc2)CC1	-76*	?	?	?	?
Cc1ccc(S(=O)(=O)N(C)C)cc1NC(=O)CN1C(=O)NC2(CCCCCCC2)C1=O	0	-10%	0%	-5%	-12%
CCOC(=O)N(C)c1c(CC)nc2c(OCc3ccc(F)cc3)cccn12	-10	6%	-7%	?	?
c1cnc(N2CCN(Cc3c[nH]c4ccccc34)CC2)nc1	?	?	-19%	1.8µM*	2.1µM*
COC(=O)CC1C(C)(C)C(=O)C2CC3=C4CC(=O)OC(c5ccoc5)[C@]4(C)CCC3[C@@]1(C)C2=O (stereo partly specified)	.	.	.	-13%	-7%
C=CCn1c(SCC(=O)NCCO)nc2sc(C)c(C)c2c1=O	26	-2%	5%	4%	-8%
C[n+]1ccc(/C=N/Nc2nc(Cl)c(C#N)c(Cl)c2Cl)cc1	-59*	-10%	?	?	?
Cc1ccc(NC(=O)Nc2nnc(N3CCCC3)s2)cc1	.	.	.	0%	-7%
Cc1c(C(=O)OCC(=O)c2c(N)n(CC(C)C)c(=O)n(C)c2=O)oc2ccccc12	-5	-22%	-18%	?	23µM*
COc1ccc(C(=O)NC(=S)NC(C)(C)C)cc1Br	-27	-5%	4%	?	23µM*
CCc1ccc(N2CSC3=C(C#N)C(c4cccs4)CC(=O)N3C2)cc1 (stereo unspecified)	-2	6%	2%	?	16µM*
Cc1ccccc1CSc1ncc(CO)n1Cc1ccc(F)cc1	.	.	.	18µM*	?
CCOc1ccccc1CN(CCc1ccc2c(c1)OCO2)Cc1cc(OC)c(OC)cc1OC	.	.	.	6.5µM*	4.1µM*
O=C(/C=C/c1ccoc1)c1ccccc1O	30	-1%	3%	17%	-13%
NC(=O)CSC1=Nc2ccccc2C2=NC(CC(=O)NCc3cccs3)C(=O)N12 (stereo unspecified)	23	1%	-5%	-8%	-5%
CCOC(=O)N1CCc2c(sc(NC(=O)Cc3ccccc3)c2C(=O)c2ccc(OC)cc2)C1	-7	-20%	-24%	?	26µM*
Cc1cccc(-c2c3c(=O)n(C)c(=O)n(C)c3cn2-c2ccc(O)cc2)c1	7	-10%	-7%	?	?
CCc1nn(CC(=O)NC2CC2)c(=O)c2cc3ccccc3n12	.	.	.	3%	-27%
SMILES	IL1B secr inh	HT1080 IDH1KD tx	HT1080NT lethal	DT40 TDP1 CPT	TDP1 cell noCPT
COc1ccc(CN2C(=O)C(C)Nc3ncnc(N4CCN(c5ccccn5)CC4)c32)cc1 (stereo unspecified)	-20	-12%	?	?	23µM*
O=C(C[C@@H]1C/C=C/CC[C@@H](Cc2ccc(F)cc2)C(=O)OCCNC1=O)N[C@H](CO)Cc1ccccc1	18	1%	-3%	?	?
COC(=O)c1cn(C(=O)c2ccc(C)cc2)c2ccccc12	-1	-17%	-18%	18µM*	16µM*
CCCCN1C(=O)C(CC(=O)NCCN2CCOCC2)CC(C(=O)N(C(C)C)C(C)C)=C1C (stereo unspecified)	-9	-3%	13%	-18%	-23%
CCCCC(=O)Nc1nnn(CCC)n1	-7	3%	-9%	-1%	-4%
CCc1ccc(Nc2nc(N3CCOCC3)nc(N3CCOCC3)n2)cc1	?	3%	0%	?	?
Cc1cccc(NC(=S)N(C)Cc2cn(C)c3ccccc23)c1	-24	-1%	-2%	26µM*	16µM*
CC[C@]1(O)CC2CN(CCc3c([nH]c4ccccc34)[C@@](C(=O)OC)(c3cc4c(cc3OC)N(C)[C@H]3[C@@](O)(C(N)=O)[C@H](O)[C@]5(CC)C=CCN6CC[C@]43[C@@H]65)C2)C1 (stereo partly specified)	.	.	.	0.34µM*	0.34µM*
CC1CCN(CC(O)COCCC23CC4CC(CC(C4)C2)C3)CC1 (stereo unspecified)	?	?	?	21µM*	21µM*
CC(c1ccco1)N(C(=O)c1ccc(Cl)c([N+](=O)[O-])c1)c1ccccn1 (stereo unspecified)	-14	-10%	-5%	21µM*	21µM*
CCOC(=O)C1CCN(c2cc(C)nc3ccc(OC)cc23)CC1	-17	-27%	-3%	?	16µM*
O=S(=O)(NC1CCCCCC1)c1cccc(Cl)c1	?	-18%	-6%	?	?
COc1ccccc1/C=c1\sc2nc(-c3ccccc3OC)nn2c1=O	7	-2%	-1%	?	16µM*
CCCOC(=O)c1[nH]c2c(c1C)C(=O)CC(c1ccc(OC)c(OC)c1)C2 (stereo unspecified)	16	-1%	-5%	?	-20%
Cc1ccc(C)c(NC(=S)N(Cc2ccc(Cl)cc2)Cc2ccc(C(=O)O)cc2)c1	-6	-3%	0%	-26%	-2%
CCOc1ccccc1OCC(=O)OC(C)C(=O)Nc1ncc(Cl)cc1Cl (stereo unspecified)	26	6%	-3%[9.24 µM]	-23%	13%
Cn1c(=O)c2c(-c3ccccc3)n(-c3cccc(O)c3)cc2n(C)c1=O	-13	-17%	-3%	18µM*	9.2µM*
COC(=O)c1cccc(NC(=O)CCN2C(=O)NC(C)(C)C2=O)c1	13	1%	-5%	-16%	-10%
CCOc1cc(/C=C/C(=O)c2ccc(C)cc2)ccc1OCC(=O)N(C)C	-105*	?	-25%	18µM*	21µM*

Screening results deposited in PubChem BioAssay by National Center for Advancing Translational Sciences (NCATS).
